CSC inhib: cancer stem cell inhibition. cancer stem cell-like cells viability, luminescence. inhibition, % at 7.5 µM. 300,000 compounds, 1.1% hits; in the data active = inhibition above about 75%; inconclusive = no clear call, values can overlap the other calls; tested in HMLE shEcad cells
Mdm2-MdmX inh: human Mdm2/MdmX binding inhibition. O15151+Q00987. SaOS-2 split-luciferase Mdm2/MdmX complementation, luminescence. inhibition, % at 8 µM. 330,000 compounds, 3% hits;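 active = inhibition of at least 50% at 8 µM in the primary screen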
Target sequence (O15151 whole entry, looked up): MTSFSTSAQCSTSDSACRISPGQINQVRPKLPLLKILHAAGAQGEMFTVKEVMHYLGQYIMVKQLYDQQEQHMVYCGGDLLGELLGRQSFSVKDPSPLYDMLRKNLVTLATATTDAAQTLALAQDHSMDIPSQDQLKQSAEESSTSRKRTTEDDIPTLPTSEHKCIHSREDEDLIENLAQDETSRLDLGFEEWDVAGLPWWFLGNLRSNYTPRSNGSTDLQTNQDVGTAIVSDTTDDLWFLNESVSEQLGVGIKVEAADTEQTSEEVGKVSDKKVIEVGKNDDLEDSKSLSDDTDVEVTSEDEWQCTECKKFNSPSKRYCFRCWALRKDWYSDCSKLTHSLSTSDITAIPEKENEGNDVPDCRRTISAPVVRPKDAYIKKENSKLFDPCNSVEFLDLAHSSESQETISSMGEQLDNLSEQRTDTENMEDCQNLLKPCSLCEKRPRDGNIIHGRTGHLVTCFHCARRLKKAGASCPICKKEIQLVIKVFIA
Target sequence (Q00987 whole entry, looked up): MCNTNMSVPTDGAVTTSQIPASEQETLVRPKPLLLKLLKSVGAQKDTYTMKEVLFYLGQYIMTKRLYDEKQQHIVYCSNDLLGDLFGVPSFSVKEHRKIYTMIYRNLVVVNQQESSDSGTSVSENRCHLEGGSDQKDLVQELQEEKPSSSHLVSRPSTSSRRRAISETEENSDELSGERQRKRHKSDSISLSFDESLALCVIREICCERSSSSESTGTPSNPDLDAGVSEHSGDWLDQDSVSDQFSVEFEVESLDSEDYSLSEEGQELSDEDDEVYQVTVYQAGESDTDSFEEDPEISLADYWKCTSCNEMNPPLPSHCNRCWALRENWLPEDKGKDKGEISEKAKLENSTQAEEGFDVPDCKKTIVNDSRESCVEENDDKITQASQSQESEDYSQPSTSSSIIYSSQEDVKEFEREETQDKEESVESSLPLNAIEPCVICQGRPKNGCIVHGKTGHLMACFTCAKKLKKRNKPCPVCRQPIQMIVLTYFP
Calb FLC: affects C. albicans growth with fluconazole; AID 1979; growth inhibition, % (concentration not given with the values); C. albicans CaCi-2 (fluconazole-resistant clinical isolate) + fluconazole, Alamar Blue growth, 48 h; 300,000 compounds, 0.57% hits;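 active = growth inhibition above about 58% in most replicates, limit read from the data, passing the limit was not always enough; inconclusive = exactly half the replicates above a set limit; inactive = most replicates below a set limit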;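 also: all wells also contain fluconazole at 8 µg/ml as a sub-toxic cotreatment; 0% = median of DMSO wells and 100% = median of geldanamycin control wells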
PP1 inh: blocks human PP1-alpha phosphatase, a PP5 counter-screen; 320,000 compounds, 0.9% hits; inhibition, % at 6.7 µM; AID 2235; P62136; purified PP1alpha, OMFP fluorescence;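 active = inhibition above the mean inhibition of all tested compounds plus 3 SD, computed separately for each screening campaign, cut at about 15% in these data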
Beta apoptosis: blocks beta cell apoptosis. INS-1E cytokine-induced death, ATP luminescence, 48 h; percent of positive-control rescue, neutral wells zero. protection from apoptosis, % (test concentration not listed). 300,000 compounds, 0.8% hits. AID 435005;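 active = Every replicate reaches about 75%, or at least half do and their mean reaches it too, limit read from the data; inconclusive = At least half of replicates reach the limit but their mean does not; inactive = Under half of replicates reach the limit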;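 also: 0% = cytokine-treated negative control wells and 100% = positive control rescue; higher means more ATP so stronger rescue from cytokine killing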
PP5 primary: PP5 (human) phosphatase inhibition; purified PP5c, OMFP substrate fluorescence; P53041; 320,000 compounds, 0.18% hits; inhibition, % at 6.7 µM;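 active = inhibition above the campaign's mean inhibition across all tested compounds plus 3 SD, cut at about 9.5% in these data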;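 also: 0% = DMSO only and 100% = 100 µM cantharidin control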
Mdm2 MdmX conf: confirmation of human Mdm2/MdmX interaction inhibitors. inhibition, % at 8 µM. 10,000 compounds, 55% hits. AID 489028. shares compounds with Mdm2-MdmX inh. Mdm2-MdmX binding, luminescent assay; in the data active = inhibition above about 40%
FLuc counter: counter-screen for Mdm2/MdmX inhibitors: full-length luciferase. shares compounds with Mdm2-MdmX inh. SaOS-2 full-length luciferase counterscreen, luminescence. inhibition, % at 8 µM. 6,200 compounds, 77% hits. AID 504607;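 active = mean inhibition at 8 µM reaching about 37%, which flags the compound as non-specific, limit read from the data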;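 also: p53-null SaOS-2 cells with luciferase driven by a doxycycline-inducible promoter; compound on cells about two nights before reading with doxycycline added after day one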
An asterisk follows results filed as active; ? = inconclusive; . = not tested or not shown. This is a sample that favours compounds with a hit; in the whole collection about 4.9% have one here.

SMILES	CSC inhib	Mdm2-MdmX inh	Calb FLC	PP1 inh	Beta apoptosis	PP5 primary	Mdm2 MdmX conf	others
COc1ccc(NC(=O)c2sccc2C)cn1	14.1	-29.7	-3.2	-1.0	4.4	1.5	.
CCC(=O)Nc1nonc1-c1nc2ccccc2n1CCC(C)C	-0.7	50.4*	-4.8	1.3	-18.8	4.8	56.1*	FLuc counter=55.9*
N=C1S/C(=C\c2ccccc2F)C(=O)N1c1ccc(F)cc1	-1.7	1.1	-5.4	-1.1	-2.6	3.8	.
CCNC(=O)N1CCN(CCCC(c2ccc(F)cc2)c2ccc(F)cc2)CC1	-6.9	15.5	.	-0.4	-4.1	1.0	.
Cc1[nH]nc2c1-c1nc3ccccc3nc1C(C)(C)C2	.	50.4*	38.6	4.2	-8.2	4.7	26.6
Cc1nn(Cc2ccccc2Cl)c(C)c1NC(=O)C1C2CCC(O2)C1C(=O)O (stereo not drawn)	.	.	-3.9	.	.	.	.
CC1CCCN(Cc2c(O)ccc3c(=O)c(-c4nc5ccccc5s4)c(N)oc23)C1 (stereo not drawn)	30.9	70.1*	81.0*	4.8	27.1	5.3	43.3*	FLuc counter=67.2*
CCCOc1cccc(-c2cc(C(=O)N/N=C/c3ccccn3)c3ccccc3n2)c1	32.8	33.0	-0.9	.	24.2	.	.
CCCCCn1c(N)c(-c2nc3ccccc3s2)c2c([N+](=O)[O-])nn(CC)c(=O)c21	30.7	92.2*	-1.6	-1.3	-5.6	-0.8	-17.1
CCOC(=O)C1=C(CN2c3ccccc3CC2C)NC(=O)NC1c1ccccc1 (stereo not drawn)	-12.3	14.7	11.0	6.7	6.4	3.2	.
COc1ccc(C(=O)/C=C/c2ccc(OC(=O)c3cc(OC)c(OC)c(OC)c3)cc2)cc1	17.2	57.2*	0.1	-0.9	-5.2	1.0	4.8
COc1ccc(-c2cc(C(F)(F)F)c(C#N)c(SCC(=O)Nc3nc(C)co3)n2)cc1	.	61.6*	-22.5	-1.2	6.2	0.1	23.3
COc1ccc(-c2nn(-c3ccccc3)cc2/C=C/C(=O)N2CCN(c3ccccn3)CC2)cc1	-5.6	58.6*	20.3	-1.1	0.8	3.6	18.4
COc1ccc(/C=C2\CCCc3c2nc2ccccc2c3C(=O)OCC(=O)c2c(N)n(C)c(=O)n(C)c2=O)cc1	9.5	85.6*	6.7	-0.4	10.7	2.7	78.8*	FLuc counter=44.4*
O=C(NC(=O)c1ccc(Cl)cc1)Nc1ccc(-c2cnco2)cc1	-7.6	43.4	0.8	-0.3	.	0.1	.
CC1(C)CC(=O)C2=C(C1)NC(SCC(=O)Nc1ccccc1)=C(C#N)C2c1ccco1 (stereo not drawn)	-10.7	14.3	1.8	1.9	-14.0	1.4	.
CCOCc1c(C(=O)NC2=Nc3ccccc3NC(CC)=C2C(=O)OCC)oc2ccccc12	42.6	68.9*	-18.3	1.5	9.5	1.5	73.0*	FLuc counter=64.8*
O=C(NNc1ccc([N+](=O)[O-])cc1)Nc1ccccc1	10.7	-33.0	-14.7	0.4	1.7	2.2	.
N/C(=N\c1nc2ccccc2o1)NC(=O)c1ccccc1	16.4	-54.7	-6.0	4.6	-4.2	2.1	.
Cc1ccc2oc(C(Cl)(Cl)Cl)cc(=O)c2c1	33.3	74.2*	35.5	-2.8	11.7	1.8	53.1*	FLuc counter=60.3*
Cc1ccc(CNC(=O)/C=C/c2c(Cl)cccc2Cl)cc1	6.2	55.5*	-14.9	-3.5	-5.4	1.7	7.5
COc1nnc(-c2ccc(C)cc2)c2ccccc12	-10.9	22.5	49.3	.	-5.1	.	.
COc1ccc(-c2nc(CCl)cs2)cc1	3.1	-17.2	?	-2.3	-6.0	0.0	.
CCOc1ccc(Oc2ccc(NC(=O)[C@@H](NC(N)=O)[C@@H](C)CC)cc2)cc1	0.3	36.4	21.5	2.0	-8.9	0.6	.
COc1cccc(CN2CCN(c3nc4nonc4nc3N3CCCCC3)CC2=O)c1	-14.9	-9.9	-12.9	-3.7	2.8	3.0	.
SMILES	CSC inhib	Mdm2-MdmX inh	Calb FLC	PP1 inh	Beta apoptosis	PP5 primary	Mdm2 MdmX conf	others
CCOc1cccc(CNCCO)c1OCc1ccc(Cl)cc1Cl	.	44.0	-5.0	0.9	0.1	-0.8	.
COc1ccc(NC(=O)COC(=O)CCNS(=O)(=O)c2ccc(Cl)cc2)cc1	8.0	-8.3	-5.6	0.3	-4.1	0.9	.
N#Cc1nc(-c2cccc(Cl)c2)oc1N1CCC(C(N)=O)CC1	2.0	-5.2	5.9	2.4	-3.7	0.4	.
Cc1ccc(C)c(CN2CCC(CNC(=O)Nc3ccc(Br)cc3F)CC2)c1	4.5	56.1*	7.5	.	6.5	.	43.9*	FLuc counter=69.4*
CCN(CC)C(=O)Cn1cc(C(=O)C(=O)NCc2ccco2)c2ccccc21	-8.3	20.9	1.4	-1.0	-7.9	-1.3	.
CC(=O)Nc1nc2cc([N+](=O)[O-])ccc2s1	7.5	-18.4	.	0.0	-5.9	-1.1	.
CN(CCO)c1cc(Sc2nc3ccccc3s2)c2nonc2c1[N+](=O)[O-]	103.4*	96.6*	?	0.0	55.9	2.3	97.2*	FLuc counter=1.9
COc1ccc(OC)c(Nc2c3ccccc3nc3ccccc23)c1	?	73.4*	16.6	5.9	22.0	4.5	65.0*	FLuc counter=60.2*
O=C(c1ccccc1F)N1CCN(c2ccc([N+](=O)[O-])c3cccnc23)CC1	-9.6	-1.1	19.5	-2.6	2.7	0.5	.
O=C(Nc1ccccc1C(=O)N1CCCCC1)NC1CCCCC1	-32.2	16.9	9.7	0.0	-2.8	-0.6	.
COCCCNCC#CCOc1ccc(OC)cc1	-29.3	100.2*	-16.7	-1.2	-0.7	2.5	-0.7
N#C/C(=C\c1cn(Cc2ccccc2)c2ccccc12)C(=O)NCc1ccco1	31.8	3.8	10.0	4.3	-13.7	4.7	.
COc1ccc(CCn2c(SCC(=O)Nc3cc(C)on3)nc3ccccc3c2=O)cc1OC	-10.1	58.8*	3.3	1.7	-11.3	0.2	24.5
CC(=O)c1sc(NC(=O)C2(F)C(F)(F)C(F)(F)C(F)(F)C(F)(F)C2(F)F)nc1C	-11.3	92.7*	21.3	-0.5	108.6*	3.0	84.5*	FLuc counter=28.7
CCn1c(SCC(=O)Nc2cc(C)on2)nc2c([nH]c3ccccc32)c1=O	-8.0	64.8*	4.3	-2.7	26.2	1.4	25.7
COc1ccc(-c2csc(NC(C)=O)n2)cc1OC	2.1	1.7	3.9	0.1	-5.2	0.2	.
Cc1nc(N2CCN(c3ccccn3)CC2)c2c(C)c(C(=O)Nc3c(C)cc(Br)cc3C)sc2n1	-0.4	59.1*	-5.4	-0.6	3.7	1.5	30.2
Cc1cc(C)n(CC(O)Cn2c3ccc(Cl)cc3c3cc(Cl)ccc32)c(=O)n1 (stereo not drawn)	18.7	23.8	9.6	2.5	17.5	2.3	.
CC#CCN1c2ccccc2[C@]23C[C@@H](C(=O)OC)N(C(=O)c4ccc(Br)cc4)C2=NC(C(=O)OC)=C(C(=O)OC)[C@H]13	40.4	95.5*	13.8	-2.5	-4.6	-1.9	75.7*	FLuc counter=68.1*
COc1ccc(C2CC(=O)N(C)c3ccccc3S2)cc1 (stereo not drawn)	-3.3	67.8*	?	0.8	-10.1	0.1	46.8*	FLuc counter=96.9*

Bioassay records deposited in PubChem BioAssay by several laboratories.
